# Test results reported in PubChem BioAssay (EPA / NIEHS).
# Some compounds were tested as several samples or in several runs, with calls that do not always agree. Activity calls are given as the source filed them. Rule for the calls: active = hit-call score of the fitted dose curve at least 0.9, where 1 is the maximum; inactive = score below 0.9.
# Tests used:
# [1] = ATG_ISRE_CIS: Attagene CIS-FACTORIAL HepG2 Assay for human Interferon Regulatory Factor 1 (IRF1) binding to an Interferon-Stimulated Response Element (ISRE) (AID 2282948); conditions: HepG2 ISRE cis-reporter (Attagene), mRNA transcription readout; actives raise or lower the signal
# In short: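 Endogenous transcription factor activity read as reporter transcript abundance via RT-PCR and capillary electrophoresis. HepG2 cells transiently transfected, 24 h chemical exposure. Gain or loss fitted against DMSO baseline.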
# [2] = ATG_M_32_CIS: Attagene CIS-FACTORIAL HepG2 Assay for M32 Transcription Factor (Internal Marker) (AID 2282949); conditions: HepG2 Attagene cis-factorial M32 reporter, mRNA; actives raise or lower the signal;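 note: background control marker of the multiplexed CIS panel rather than a real target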
# In short: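 HepG2 human liver cells transiently transfected with cis-promoter-driven multiple reporter transcription units, dosed 24 h. Reporter mRNA quantified by RT-PCR, FAM-labelled primer extension, HpaI digest and capillary electrophoresis; bidirectional fit versus DMSO baseline.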
# [3] = ATG_M_06_CIS: Attagene CIS-FACTORIAL HepG2 Assay for M06 Transcription Factor (Internal Marker) (AID 2282950); conditions: HepG2 Attagene CIS-FACTORIAL M06 internal marker reporter; actives raise or lower the signal
# In short: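 HepG2 liver cells, 24 h exposure. Reporter transcripts from transfected cis-element constructs quantified by RT-PCR/capillary electrophoresis fluorescence. Bidirectional curve fit against DMSO.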
# [4] = biological target: Hypoxia-inducible factor 1-alpha (Homo sapiens) (UniProt Q16665); experiment: ATG_HIF1a_CIS: Attagene CIS-FACTORIAL HepG2 Assay for human Hypoxia Inducible Factor 1 (HIF1A) (AID 2282951); conditions: HepG2 Attagene cis-factorial HIF1a reporter transcription; actives raise or lower the signal
# In short: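 Endogenous-TF cis reporter readout, human HepG2 cells, 24 h incubation; mRNA detected via RT-PCR and capillary electrophoresis fluorescence; DMSO-normalised bidirectional fitting.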
# [5] = biological target: Hepatocyte nuclear factor 6 (Homo sapiens) (UniProt Q9UBC0); experiment: ATG_HNF6_CIS: Attagene CIS-FACTORIAL HepG2 Assay for human Hepatocyte Nuclear Factor 6 (HNF6) (AID 2282952); conditions: HepG2 Attagene cis-factorial HNF6 reporter transcription; actives raise or lower the signal
# In short: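 Using cis-element reporters in HepG2 liver cells, the assay tracks endogenous factor-driven transcription 24 h post-dosing. Signal comes from 6-FAM-labelled, HpaI-digested RT-PCR fragments, with gain or loss scored against DMSO.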
# [6] = biological target: Heat shock factor protein 1 (Homo sapiens) (UniProt Q00613); experiment: ATG_HSE_CIS: Attagene CIS-FACTORIAL HepG2 Assay for human Heat Shock Transcription Factor 1 (HSE) (AID 2282953); conditions: HepG2 HSE cis-reporter, Attagene RNA transcription; actives raise or lower the signal
# In short: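 Endogenous transcription factor activity captured via cis-promoter reporter units transfected into HepG2; treatment lasted 24 h. Fluorescence intensity of reporter fragments analysed with bidirectional curve fitting, DMSO baseline.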
# [7] = ATG_MRE_CIS: Attagene CIS-FACTORIAL HepG2 Assay for human Metal Responsive Element (MRE) (AID 2282954); conditions: HepG2 MRE cis-reporter transcription, Attagene multiplex; actives raise or lower the signal
# In short: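 Measured here is mRNA induction from an MRE cis-element reporter in HepG2 after 24 h, quantified by fluorescence of labelled RT-PCR products on capillary electrophoresis; gain- and loss-of-signal fits use DMSO as baseline.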
# [8] = biological target: Paired box protein Pax-6 (Homo sapiens) (UniProt P26367); experiment: ATG_Pax6_CIS: Attagene CIS-FACTORIAL HepG2 Assay for human Paired Box 6 (PAX6) (AID 2282956); conditions: HepG2 CIS-FACTORIAL PAX6 reporter transcription, RNA readout; actives raise or lower the signal
# In short: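 Read-out is reporter transcript level, measured by RT-PCR with fluorescent primer extension and capillary electrophoresis after 24 h dosing of transfected HepG2 cells. Activity in either direction fitted relative to DMSO control.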
# [9] = ATG_PXRE_CIS: Attagene CIS-FACTORIAL HepG2 Assay for human Pregnane X Receptor Element (PXRE) (AID 2282957); conditions: HepG2 Attagene CIS-FACTORIAL PXRE reporter, mRNA; actives raise or lower the signal
# In short: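 Using HepG2 transfected with multiple reporter transcription units, endogenous factor-driven transcription was scored as reporter mRNA after 24 h exposure.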
# [10] = ATG_RORE_CIS: Attagene CIS-FACTORIAL HepG2 Assay for human RAR-related Orphan Receptor Element (RORE) (AID 2282959); conditions: HepG2 Attagene cis-factorial RORE reporter, mRNA; actives raise or lower the signal
# In short: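 Measured here: transcript induction of a cis-regulated reporter in HepG2 cells transiently transfected via FuGene 6. After 24 h, RNA was processed by RT-PCR and fluorescent capillary electrophoresis; DMSO defined baseline activity.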
# [11] = ATG_Sox_CIS: Attagene CIS-FACTORIAL HepG2 Assay for human SRY-box transcription factor (SOX) (AID 2282960); conditions: HepG2 Attagene cis-factorial SOX reporter, mRNA; actives raise or lower the signal
# In short: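 Using transiently transfected HepG2 cells, reporter transcription driven by cis elements was assessed 24 h after dosing. Signal was fluorescence of capillary-separated RT-PCR products, with DMSO defining baseline activity.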
# [12] = biological target: Transcription factor Sp1 (Homo sapiens) (UniProt P08047); experiment: ATG_Sp1_CIS: Attagene CIS-FACTORIAL HepG2 Assay for human Specificity Protein 1 (Sp1) (AID 2282961); conditions: HepG2 Sp1 cis-reporter transcription, actives raise or lower the signal
# In short: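 After transient transfection of HepG2 cells with cis-promoter reporter units and 24 h chemical treatment, reporter transcripts were quantified by RT-PCR and capillary electrophoresis fluorescence. Gain- and loss-of-signal fitted against DMSO.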
# [13] = biological target: Signal transducer and activator of transcription 3 (Homo sapiens) (UniProt P40763); experiment: ATG_STAT3_CIS: Attagene CIS-FACTORIAL HepG2 Assay for human Signal Transducer and Activator of Transcription 3 (STAT3) (AID 2282963); conditions: HepG2, Attagene cis-factorial STAT3 reporter transcription; actives raise or lower the signal
# In short: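 Fluorescence intensity of 6-FAM-labelled reporter fragments, separated by capillary electrophoresis after RT-PCR, gave the signal. Cells were HepG2 transfected with cis-element reporter units and treated 24 h; fitting was bidirectional relative to DMSO.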
# [14] = ATG_TA_CIS: Attagene CIS-FACTORIAL HepG2 Assay for human TA Basal Promoter (AID 2282964); conditions: HepG2 Attagene CIS-factorial TA basal promoter reporter; actives raise or lower the signal
# In short: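 Fluorescence from labelled RT-PCR reporter fragments, separated by capillary electrophoresis, gives the signal. Cells: HepG2 transiently carrying multiple reporter units, 24 h chemical dosing. Gain or loss relative to DMSO.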
# [15] = ATG_TCF_b_cat_CIS: Attagene CIS-FACTORIAL HepG2 Assay for human T-Cell-Factor with beta-catenin (TCF/b-cat) (AID 2282965); conditions: HepG2 TCF/beta-catenin cis-reporter transcription, actives raise or lower the signal
# In short: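 HepG2, transient MRTU transfection, cis-element-driven reporters (endogenous TFs). 24 h compound exposure. Readout: reporter mRNA by RT-PCR + 6-FAM primer extension, HpaI digest, capillary electrophoresis. Gain/loss fit vs DMSO baseline.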
# [16] = ATG_GRE_CIS: Attagene CIS-FACTORIAL HepG2 Assay for human Glucocorticoid Response Elements (GRE) (AID 2282947); conditions: HepG2 GRE cis-reporter, Attagene multiplex mRNA; actives raise or lower the signal
# In short: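 Fluorescence intensity of reporter-specific cDNA fragments, separated by capillary electrophoresis, provides the signal. Constructs carry cis-regulating promoters in transiently transfected HepG2 liver cells; 24 h incubation; fitting is bidirectional against DMSO.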
# [17] = ATG_PPRE_CIS: Attagene CIS-FACTORIAL HepG2 Assay for human Peroxisome Proliferator-activated Response Element (PPRE) (AID 2282958); conditions: HepG2 PPRE cis-element reporter, Attagene transcription factor profiling; actives raise or lower the signal
# In short: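 After human HepG2 hepatoma cells were transiently transfected with cis-promoter reporter constructs, they were exposed to test chemicals for 24 hours. Reporter RNA was then reverse-transcribed, PCR-amplified, FAM-labeled, HpaI-digested and quantified by capillary electrophoresis.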
# [18] = ATG_SREBP_CIS: Attagene CIS-FACTORIAL HepG2 Assay for human Sterol Regulatory Element Binding (SREBP) (AID 2282962); conditions: HepG2 Attagene cis-factorial SREBP reporter, mRNA; actives raise or lower the signal
# In short: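 Endogenous SREBP activity read as cis-element-driven reporter transcript in transiently transfected HepG2, 24 h post-dosing; quantified via RT-PCR plus capillary electrophoresis of fluorescent fragments. Gain or loss of signal fitted relative to DMSO baseline.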
# [19] = ATG_PBREM_CIS: Attagene CIS-FACTORIAL HepG2 Assay for human Phenobarbital-responsive Enhancer Module (PBREM) (AID 2282955); conditions: HepG2 PBREM cis-reporter, Attagene multiplexed transcription; actives raise or lower the signal
# In short: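 Readout: reporter mRNA, fluorescent RT-PCR fragments separated by capillary electrophoresis. System: HepG2 transiently transfected with cis-regulated reporter units. Exposure: 24 h. Analysis: bidirectional, DMSO baseline.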
# Hepatocyte nuclear factor 6 (Homo sapiens), sequence (Q9UBC0 whole entry, looked up, the tested form may be a part): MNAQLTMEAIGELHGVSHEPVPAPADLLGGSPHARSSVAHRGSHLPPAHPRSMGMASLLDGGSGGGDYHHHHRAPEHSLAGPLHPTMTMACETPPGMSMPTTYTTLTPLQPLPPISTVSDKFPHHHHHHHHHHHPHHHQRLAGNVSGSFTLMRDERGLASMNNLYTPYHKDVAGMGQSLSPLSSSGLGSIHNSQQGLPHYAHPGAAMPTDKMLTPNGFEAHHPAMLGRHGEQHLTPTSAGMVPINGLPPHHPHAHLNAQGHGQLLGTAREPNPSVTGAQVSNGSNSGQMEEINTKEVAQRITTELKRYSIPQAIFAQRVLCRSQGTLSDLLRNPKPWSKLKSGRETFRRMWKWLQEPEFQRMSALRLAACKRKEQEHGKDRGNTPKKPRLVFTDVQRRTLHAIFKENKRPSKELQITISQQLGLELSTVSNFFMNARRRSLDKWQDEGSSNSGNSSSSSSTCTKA
# Signal transducer and activator of transcription 3 (Homo sapiens), sequence (P40763 whole entry, looked up, the tested form may be a part): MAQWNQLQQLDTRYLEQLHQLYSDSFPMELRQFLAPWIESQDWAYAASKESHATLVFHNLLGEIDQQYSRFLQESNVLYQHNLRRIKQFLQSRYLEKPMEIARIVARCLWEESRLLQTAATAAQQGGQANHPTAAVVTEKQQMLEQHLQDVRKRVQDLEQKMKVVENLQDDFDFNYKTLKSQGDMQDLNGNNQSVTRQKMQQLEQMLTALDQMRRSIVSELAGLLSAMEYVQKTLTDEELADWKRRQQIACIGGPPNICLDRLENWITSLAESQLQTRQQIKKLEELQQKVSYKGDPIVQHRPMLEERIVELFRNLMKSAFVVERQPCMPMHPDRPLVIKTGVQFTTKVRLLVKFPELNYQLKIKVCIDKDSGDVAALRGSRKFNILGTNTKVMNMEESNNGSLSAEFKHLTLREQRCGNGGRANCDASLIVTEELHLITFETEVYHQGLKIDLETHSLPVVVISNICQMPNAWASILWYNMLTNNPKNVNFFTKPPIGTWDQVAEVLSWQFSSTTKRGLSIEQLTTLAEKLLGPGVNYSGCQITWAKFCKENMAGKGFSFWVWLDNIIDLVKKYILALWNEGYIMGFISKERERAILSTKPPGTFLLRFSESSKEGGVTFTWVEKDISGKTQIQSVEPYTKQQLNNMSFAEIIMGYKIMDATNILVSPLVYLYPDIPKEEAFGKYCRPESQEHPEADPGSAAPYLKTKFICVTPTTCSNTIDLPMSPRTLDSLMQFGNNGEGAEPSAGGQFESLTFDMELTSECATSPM
# Heat shock factor protein 1 (Homo sapiens), sequence (Q00613 whole entry, looked up, the tested form may be a part): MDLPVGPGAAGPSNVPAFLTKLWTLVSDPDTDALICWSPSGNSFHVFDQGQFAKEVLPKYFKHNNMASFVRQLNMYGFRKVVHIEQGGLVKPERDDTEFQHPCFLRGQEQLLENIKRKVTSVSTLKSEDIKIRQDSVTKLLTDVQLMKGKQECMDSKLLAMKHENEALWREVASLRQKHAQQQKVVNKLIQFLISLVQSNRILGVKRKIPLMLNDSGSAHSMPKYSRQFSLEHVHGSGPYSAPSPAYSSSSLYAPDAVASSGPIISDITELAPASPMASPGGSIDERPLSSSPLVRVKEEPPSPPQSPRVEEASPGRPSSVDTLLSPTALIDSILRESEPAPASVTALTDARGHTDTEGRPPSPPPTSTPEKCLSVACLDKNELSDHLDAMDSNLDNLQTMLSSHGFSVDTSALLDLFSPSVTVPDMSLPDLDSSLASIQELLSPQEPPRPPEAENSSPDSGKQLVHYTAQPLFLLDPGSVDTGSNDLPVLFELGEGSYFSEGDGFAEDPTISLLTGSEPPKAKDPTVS
# Hypoxia-inducible factor 1-alpha (Homo sapiens), sequence (Q16665 whole entry, looked up): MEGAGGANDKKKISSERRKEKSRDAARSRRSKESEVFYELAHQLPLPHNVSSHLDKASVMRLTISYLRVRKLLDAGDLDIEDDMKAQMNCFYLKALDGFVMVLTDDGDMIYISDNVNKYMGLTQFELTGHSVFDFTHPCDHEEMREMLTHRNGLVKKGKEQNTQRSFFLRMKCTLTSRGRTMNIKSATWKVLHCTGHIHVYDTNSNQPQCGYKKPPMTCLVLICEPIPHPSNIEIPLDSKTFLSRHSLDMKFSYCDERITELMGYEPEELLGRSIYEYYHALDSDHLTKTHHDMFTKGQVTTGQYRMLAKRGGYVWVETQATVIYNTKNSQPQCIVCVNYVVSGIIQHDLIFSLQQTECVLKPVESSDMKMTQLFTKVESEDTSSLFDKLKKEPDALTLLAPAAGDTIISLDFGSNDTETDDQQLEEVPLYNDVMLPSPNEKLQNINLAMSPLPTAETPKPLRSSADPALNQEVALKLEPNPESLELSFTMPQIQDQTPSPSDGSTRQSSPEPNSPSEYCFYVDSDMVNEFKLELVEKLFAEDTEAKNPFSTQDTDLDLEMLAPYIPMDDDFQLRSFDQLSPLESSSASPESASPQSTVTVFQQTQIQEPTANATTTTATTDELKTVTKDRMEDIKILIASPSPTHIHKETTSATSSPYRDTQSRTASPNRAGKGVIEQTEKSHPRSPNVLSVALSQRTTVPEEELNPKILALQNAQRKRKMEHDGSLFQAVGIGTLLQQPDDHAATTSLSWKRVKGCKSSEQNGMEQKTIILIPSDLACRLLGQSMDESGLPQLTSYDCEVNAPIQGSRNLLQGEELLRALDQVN
# Paired box protein Pax-6 (Homo sapiens), sequence (P26367 whole entry, looked up): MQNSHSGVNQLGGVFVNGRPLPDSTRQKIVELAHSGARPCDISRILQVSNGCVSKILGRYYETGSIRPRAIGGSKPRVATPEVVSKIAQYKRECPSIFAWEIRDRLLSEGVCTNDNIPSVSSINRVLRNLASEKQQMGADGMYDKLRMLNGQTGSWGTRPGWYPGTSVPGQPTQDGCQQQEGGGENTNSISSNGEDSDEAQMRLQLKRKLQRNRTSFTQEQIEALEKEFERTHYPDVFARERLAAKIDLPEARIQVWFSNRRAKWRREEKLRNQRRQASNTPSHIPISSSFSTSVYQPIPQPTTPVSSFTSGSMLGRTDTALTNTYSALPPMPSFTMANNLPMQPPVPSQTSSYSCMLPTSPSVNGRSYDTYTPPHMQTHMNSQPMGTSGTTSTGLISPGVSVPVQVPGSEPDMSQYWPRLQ
# Transcription factor Sp1 (Homo sapiens), sequence (P08047 whole entry, looked up): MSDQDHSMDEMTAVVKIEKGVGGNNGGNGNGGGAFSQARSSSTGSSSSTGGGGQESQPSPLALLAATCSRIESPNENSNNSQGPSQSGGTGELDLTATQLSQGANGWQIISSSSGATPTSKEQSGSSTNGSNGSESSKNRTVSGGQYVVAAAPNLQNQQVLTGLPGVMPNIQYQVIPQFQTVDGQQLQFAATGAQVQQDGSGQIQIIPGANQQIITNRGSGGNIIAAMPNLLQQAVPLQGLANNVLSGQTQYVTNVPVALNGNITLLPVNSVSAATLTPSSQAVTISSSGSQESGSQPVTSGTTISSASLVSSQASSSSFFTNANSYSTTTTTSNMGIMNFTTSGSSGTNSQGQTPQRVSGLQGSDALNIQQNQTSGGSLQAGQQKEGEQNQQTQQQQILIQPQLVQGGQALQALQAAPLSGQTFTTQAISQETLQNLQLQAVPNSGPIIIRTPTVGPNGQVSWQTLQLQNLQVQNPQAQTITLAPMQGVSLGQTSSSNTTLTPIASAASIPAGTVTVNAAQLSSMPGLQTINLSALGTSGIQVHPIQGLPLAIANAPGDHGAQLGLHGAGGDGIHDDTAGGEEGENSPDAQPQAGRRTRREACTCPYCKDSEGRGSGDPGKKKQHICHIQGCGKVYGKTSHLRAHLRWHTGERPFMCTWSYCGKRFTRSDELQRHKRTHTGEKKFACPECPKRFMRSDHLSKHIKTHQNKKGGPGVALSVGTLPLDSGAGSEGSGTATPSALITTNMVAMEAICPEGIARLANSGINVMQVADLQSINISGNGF
compound,measurement,setting,value
CC(C)(O)C(=O)Nc1ccc([N+](=O)[O-])c(C(F)(F)F)c1,outcome,[1],inactive
same,outcome,[2],inactive
same,outcome,[3],inactive
same,outcome,[4],inactive
same,outcome,[5],inactive
same,AC50,[6],77 µM (active)
same,outcome,[6],inactive
same,outcome,[7],inactive
same,AC50,[8],48.9 µM (active)
same,outcome,[8],inactive
same,AC50,[9],20.9 µM (active) [middle of 4 runs]
same,outcome,[10],inactive
same,outcome,[11],inactive
same,outcome,[12],inactive
same,outcome,[13],inactive
same,outcome,[14],inactive
same,outcome,[15],inactive
O=C(O)C(F)(F)C(F)(F)C(F)(F)C(F)(F)C(F)(F)F,outcome,[16],inactive
same,outcome,[1],inactive
same,outcome,[2],inactive
same,outcome,[3],inactive
same,AC50,[4],5.86 µM (active)
same,outcome,[4],inactive
same,outcome,[5],inactive
same,outcome,[6],inactive
same,outcome,[7],inactive
same,outcome,[8],inactive
same,outcome,[9],inactive
same,outcome,[17],inactive
same,outcome,[10],inactive
same,outcome,[11],inactive
same,outcome,[12],inactive
same,outcome,[13],inactive
same,outcome,[14],inactive
same,outcome,[15],inactive
ClC1=C(Cl)[C@]2(Cl)[C@@H]3[C@@H]4C[C@@H]([C@H]5O[C@@H]45)[C@@H]3[C@@]1(Cl)C2(Cl)Cl,outcome,[16],inactive
same,AC50,[1],80.5 µM (active)
same,outcome,[2],inactive
same,outcome,[3],inactive
same,outcome,[4],inactive
same,outcome,[5],inactive
same,outcome,[6],inactive
same,AC50,[7],46.5 µM (active)
same,outcome,[8],inactive
same,AC50,[9],2.36 µM (active)
same,outcome,[17],inactive
same,AC50,[10],81.4 µM (active)
same,outcome,[11],inactive
same,outcome,[12],inactive
same,outcome,[18],inactive
same,outcome,[13],inactive
same,outcome,[14],inactive
same,AC50,[15],56.2 µM (active)
CCNc1nc(NC(C)C)nc(SC)n1,outcome,[1],inactive
same,outcome,[2],inactive
same,outcome,[3],inactive
same,outcome,[4],inactive
same,outcome,[5],inactive
same,outcome,[6],inactive
same,outcome,[7],inactive
same,outcome,[19],inactive
same,outcome,[8],inactive
same,AC50,[9],13.5 µM (active)
same,outcome,[17],inactive
same,outcome,[10],inactive
same,outcome,[11],inactive
same,outcome,[12],inactive
same,outcome,[18],inactive
same,outcome,[13],inactive
same,outcome,[14],inactive
same,outcome,[15],inactive
Nn1cnnc1,outcome,[16],inactive
same,outcome,[1],inactive
same,outcome,[2],inactive
same,outcome,[3],inactive
same,outcome,[4],inactive
same,outcome,[5],inactive
same,outcome,[6],inactive
same,outcome,[7],inactive
same,outcome,[8],inactive
same,outcome,[9],inactive
same,outcome,[17],inactive
same,outcome,[10],inactive
same,outcome,[11],inactive
same,outcome,[12],inactive
same,outcome,[18],inactive
same,outcome,[13],inactive
same,outcome,[14],inactive
same,outcome,[15],inactive
ClC1=C(Cl)[C@]2(Cl)[C@@H]3[C@@H](Cl)[C@H]4O[C@H]4[C@@H]3C1(Cl)C2(Cl)Cl,outcome,[16],inactive
same,AC50,[1],57.6 µM (active)
same,outcome,[2],inactive
same,outcome,[3],inactive
same,outcome,[4],inactive
same,outcome,[5],inactive
same,AC50,[6],85.5 µM (active)
same,AC50,[7],100 µM (active)
same,outcome,[19],inactive
same,outcome,[8],inactive
same,AC50,[9],3.28 µM (active)
same,outcome,[17],inactive
same,outcome,[10],inactive
same,outcome,[11],inactive
same,AC50,[12],26.7 µM (active)
same,outcome,[13],inactive
same,outcome,[14],inactive
same,outcome,[15],inactive
